# Records with an inconclusive call do not appear. Calls of active or inactive are those of the source.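 How the source made its calls: active means inhibition of at least 30% at any tested concentration; inactive means the rest, inconclusive results apart.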
# Tested on: M18 aspartyl aminopeptidase (Plasmodium falciparum 3D7)
# Assay: P. falciparum M18 aspartyl aminopeptidase inhibition – biochemical, QFRET fluorogenic substrate, counter-screen for PfM17LAP inhibitor project, dose response (AID 588697)
# Conditions: recombinant PfM18AAP, H-Glu-NHMec fluorogenic substrate; series mostly up to 100 µM
row,Structure (SMILES),outcome
1,Cc1ccc(NC(=O)CSc2nc(O)cc(=O)n2Cc2ccccc2)cc1,inactive
2,COC(=O)c1ccccc1NC(=O)c1cc2cc3ccc(C)cc3nc2s1,inactive
3,COc1cc(NC(=O)c2ccc(-c3ccccc3)cc2)c(C(=O)O)cc1OC,inactive
4,O=C(CSc1nccc(=O)[nH]1)Nc1ccc(Oc2ccccc2)cc1,inactive
5,COC(=O)c1c(NC(=O)C2CC=CCC2C(=O)O)sc(C)c1-c1ccc(C)cc1 (centres undefined),inactive
6,O=C(Nc1ccc(Cl)cc1)Nc1ccccc1C(=O)O,inactive
7,O=C(O)c1ccccc1C(=O)Nc1nc2c(s1)CCCC2,inactive
8,Cc1cc(=O)[nH]c(SCC(=O)Nc2ccccc2)n1,inactive
9,N[C@@H](Cc1c[nH]c2ccccc12)C(=O)NO,inactive
10,O=C(CSc1nccc(=O)[nH]1)Nc1ccc(N2CCOCC2)cc1,inactive
11,CC(C)C[C@H](N)C(=O)NO,inactive
12,O=C(CSc1nc(O)cc(=O)[nH]1)Nc1ccccc1,inactive
13,COC(=O)c1ccccc1NC(=O)c1ccc2c(Cl)c3c(nc2c1)CCC3,inactive
14,O=C(CSc1ccccc1)Nc1cccc2c1C(=O)NC2=O,inactive
15,Cc1cc(SCC(=O)Nc2ccccc2C(=O)O)nc2ccccc12,inactive
16,COC(=O)c1c(NC(=O)c2ccccc2C(=O)O)sc2c1CCCC2,inactive
17,CC1=C(C)CC(C(=O)Nc2nc(-c3cc(C)ccc3C)c(C)s2)C(C(=O)O)C1 (centres undefined),inactive
18,CCn1c2ccccc2c2cc(NC(=O)CSc3nc(C)cc(=O)[nH]3)ccc21,inactive
19,CC1CCc2sc(C(=O)Nc3cccc4c3C(=O)NC4)cc2C1 (centres undefined),inactive

# Source: PubChem BioAssay AID588697 (Southern Research Specialized Biocontainment Screening …, 2011)
